The list is not random: actives were taken first. Their share in the collection is about 4%.
NALP1 inh: NALP1 inflammasome inhibitors in reconstituted yeast, colorimetric, S. cerevisiae, triplicate retest. S. cerevisiae NALP1/ASC/caspase-1 growth, X-gal OD620, 72 h. inhibition, % at 10 µM. AID 2071, 2009. hit rate 0.61% among 280,000; in the data active = inhibition mostly above about 24%, no sharp cut-off; inactive = mostly below about 32%
NLRP3 yeast inh: NALP3 inflammasome inhibitors in reconstituted yeast, primary screen, luminescence, uHTS; inhibition, % at 10 µM; AID 2825, 2010; hit rate 0.39% among 330,000; Yeast reconstituted NLRP3/ASC/caspase-1, beta-gal luminescence, 24 h;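 active = inhibition of 50% or more; inactive = inhibition below 50%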;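 also: plate controls were induced DMSO wells for no effect and uninduced yeast grown without galactose for full effect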
tim10-1 inh: growth inhibitors of tim10-1 mutant yeast, primary screen, luminescence, uHTS. inhibition, % at 20 µM. hit rate 2.2% among 330,000. S. cerevisiae tim10-1 ts strain growth, BacTiter-Glo, 24 h;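 active = inhibition of at least 40%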;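 also: mutant grown at 25 °C; 0% = DMSO wells with yeast and 100% = wells holding no yeast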
TIM10 inh: growth inhibitors of isogenic TIM10 control yeast, primary screen, counter-screen for tim10-1 yeast inhibitor project, luminescence, uHTS | S. cerevisiae TIM10 strain growth, BacTiter-Glo luminescence, 24 h | inhibition, % at 10 µM | hit rate 1.4% among 330,000;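 active = inhibition of 40% or more at the single tested concentration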;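 also: wild-type TIM10 isogenic control strain grown at permissive 25 °C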
tim23-1 inh: growth inhibitors of tim23-1 mutant yeast, primary screen, luminescence, uHTS | S. cerevisiae tim23-1 growth, BacTiter-Glo luminescence, 24 h | inhibition, % at 20 µM | hit rate 1.3% among 330,000 | AID 463212, 2010;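 active = growth inhibition of the mutant yeast at or above 50%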;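 also: temperature-sensitive mutant grown at 25 °C; plate controls were DMSO-treated mutant yeast for no effect and medium wells lacking yeast for full effect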
tim10-1 conf: growth inhibitors of tim10-1 mutant yeast, confirmation, single concentration, luminescence, S. cerevisiae | shares compounds with tim10-1 inh | S. cerevisiae tim10-1 ts strain growth, BacTiter-Glo, 24 h | inhibition, % at 20 µM | hit rate 56% among 7,400;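 active = inhibition of yeast growth at or above a set limit in either of two repeat tests at 20 µM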;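 also: tim10-1 mutant grown at permissive 25 °C to find synthetic lethal compounds; 0% = DMSO yeast wells and 100% = medium wells without yeast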
Starred values were filed as active, the others as inactive; ! = not confirmed by another sample.

Cc1ccc(C)c(N2CCN(S(=O)(=O)c3ccc4c(c3)NC(=O)CS4)CC2)c1 was read as NALP1 inh 11, NLRP3 yeast inh 18, tim10-1 inh 46*, TIM10 inh 12, tim23-1 inh 39 and tim10-1 conf 10.
Screening O=C(CN1CCC(C(=O)c2ccc(Cl)cc2)CC1)Nc1ccc2c(c1)OCCO2 returned NALP1 inh 1, NLRP3 yeast inh 12, tim10-1 inh 44*, TIM10 inh 15, tim23-1 inh 35 and tim10-1 conf 25.
Screening COC(=O)C1CSC(C(=O)OC)N1C(=O)CN1CCN(c2ccc(OC)cc2)CC1 (stereo not given) returned NALP1 inh -7, NLRP3 yeast inh 5, tim10-1 inh 9, TIM10 inh 3 and tim23-1 inh 19.
Cc1cc(N2C3CCC2CC(O)(c2ccc(F)cc2)C3)nc(-c2ccccc2)n1 (stereo not given) was read as NALP1 inh 19, NLRP3 yeast inh 8, tim10-1 inh 48*, TIM10 inh 40, tim23-1 inh 46 and tim10-1 conf 37*.
For O=C(CCc1ccccc1)NC(=S)Nc1cccc(C(=O)O)c1 the results were NALP1 inh -1, NLRP3 yeast inh 16, tim10-1 inh -1, TIM10 inh -4 and tim23-1 inh 0.
`CC(CNC(=O)CCc1nnc(CCC2CCCCC2)o1)c1ccccc1` (stereo not given) gave NALP1 inh -4, NLRP3 yeast inh 12, tim10-1 inh 40, TIM10 inh 23, tim23-1 inh 21 and tim10-1 conf 33*.
For Cc1cc(N2CCCCC2)nc(SCC(=O)c2ccccc2)n1 the results were NALP1 inh 3, NLRP3 yeast inh 16, tim10-1 inh 47*, TIM10 inh 15, tim23-1 inh 35 and tim10-1 conf 33*.
`O=C(Cc1ccc(S(=O)(=O)N2CCOCC2)s1)Nc1ccc2c(c1)CCC2` gave NALP1 inh 2, NLRP3 yeast inh -4, tim10-1 inh 41*, TIM10 inh 31, tim23-1 inh 27 and tim10-1 conf 17.
For CC(=O)OCCN(C)c1cc(SC(C)C)c2nonc2c1[N+](=O)[O-] the results were NALP1 inh 7, NLRP3 yeast inh 6, tim10-1 inh 1, TIM10 inh -4 and tim23-1 inh -13.
For COC(=O)CN1C(=O)N/C(=C/c2ccc(OC)cc2)C1=O the results were NALP1 inh 12, NLRP3 yeast inh -10, tim10-1 inh 4, TIM10 inh 0 and tim23-1 inh 3.
`S=C(c1ccc(N2CCCC2)c(Br)c1)N1CCCCC1` gave NALP1 inh 8, NLRP3 yeast inh 25, tim10-1 inh 45*, TIM10 inh 18, tim23-1 inh 29 and tim10-1 conf 21.
Cc1ccc(NC(=O)C(=O)N2CCCC2)cc1Cl was read as NALP1 inh 35, NLRP3 yeast inh 40, tim10-1 inh 3, TIM10 inh -7 and tim23-1 inh 7.
Cc1nn(-c2nnc(NCc3ccccc3)nn2)c(C)c1Br was read as NALP1 inh 23, NLRP3 yeast inh 29, tim10-1 inh 49*, TIM10 inh 13, tim23-1 inh 35 and tim10-1 conf 28.
For COc1ccc(-c2csc(N3CCN(C(=O)c4ccccc4)CC3)n2)cc1 the results were NALP1 inh 6, NLRP3 yeast inh -32, tim10-1 inh 42*, TIM10 inh 27, tim23-1 inh 33 and tim10-1 conf 33*.
`CCOC(=O)c1sc(NC(=O)C2CC2)nc1C` gave NALP1 inh -2, NLRP3 yeast inh 5, tim10-1 inh 47*, TIM10 inh 38, tim23-1 inh 48 and tim10-1 conf 32*.
Screening O=[N+]([O-])c1cc(/C=N\Nc2nc(-c3ccccc3)cs2)ccc1O returned NALP1 inh -5, NLRP3 yeast inh 1, tim10-1 inh 15, TIM10 inh 24 and tim23-1 inh 3.
For CCc1cccc(NC(=O)CS(=O)Cc2nc(-c3ccc(C)cc3)oc2C)c1 (stereo not given) the results were NALP1 inh -11, NLRP3 yeast inh 12, tim10-1 inh 47*, TIM10 inh 26, tim23-1 inh 31 and tim10-1 conf 35*.
Screening O=C(/C=C/c1ccc([N+](=O)[O-])cc1)Nc1ncc([N+](=O)[O-])s1 returned NALP1 inh 3.
Screening O=C(Nc1ncc([N+](=O)[O-])s1)c1cccs1 returned NALP1 inh 7, NLRP3 yeast inh 20, tim10-1 inh 43*!, TIM10 inh 22, tim23-1 inh 32 and tim10-1 conf 38*.
CN1CCN(C(=O)c2ccc(CS(=O)Cc3ccc(Cl)cc3)o2)CC1 (stereo not given) was read as NALP1 inh 29, NLRP3 yeast inh -3, tim10-1 inh 7, TIM10 inh -5 and tim23-1 inh 11.
Cc1ccccc1NC(=O)c1cc(N)ccc1N1CCCCC1 was read as NALP1 inh 23, NLRP3 yeast inh -4, tim10-1 inh 41*, TIM10 inh 21, tim23-1 inh 35 and tim10-1 conf 32*.
For O=c1c(Cl)c(N2CCN(c3ccccc3)CC2)cnn1C12CC3CC(CC(C3)C1)C2 the results were NALP1 inh 5, NLRP3 yeast inh 5, tim10-1 inh 34, TIM10 inh 16 and tim23-1 inh 39.
For COc1ccccc1NS(=O)(=O)c1cc2c3c(c1)CCN3C(=O)CC2 the results were NLRP3 yeast inh 14, tim10-1 inh -5, TIM10 inh -1 and tim23-1 inh 7.
For Cc1cccc(C)c1NC(=O)C(c1ccc(Cl)cc1Cl)N1CCCCC1 (stereo not given) the results were NALP1 inh 2, NLRP3 yeast inh 11, tim10-1 inh 42*, TIM10 inh 18, tim23-1 inh -3 and tim10-1 conf 23.
Screening CCC(CO)Nc1ncnc2c1cnn2-c1ccc(Cl)cc1 (stereo not given) returned NALP1 inh 24, NLRP3 yeast inh 16, tim10-1 inh 19, TIM10 inh -12 and tim23-1 inh 13.
`CC(=O)Nc1ccc(NC2=C(Cl)C(=O)c3ccccc3C2=O)cc1` gave NALP1 inh 1, NLRP3 yeast inh -3, tim10-1 inh 26, TIM10 inh 33 and tim23-1 inh 29.
Screening CNC(=O)N(C1=NCCCCC1)c1ccc(Br)cc1 returned NALP1 inh 32, NLRP3 yeast inh 5, tim10-1 inh 15, TIM10 inh 6 and tim23-1 inh 19.
For O=C(Nc1ncnc2sc3c(c12)CCCCC3)c1ccc(F)cc1 the results were NALP1 inh 2, NLRP3 yeast inh 15, tim10-1 inh 45*, TIM10 inh 26, tim23-1 inh 23 and tim10-1 conf 32*.

Screening results as filed in PubChem.
